Laboratory results published in PubChem BioAssay (NCI).
The panel holds about 83,000 compounds, 20% with a hit somewhere; the sample as a whole holds those more often.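 Single-concentration screen, 48 h exposure, 96-well plates. Endpoint: percent growth. Below 10 = active.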 Unmarked numbers belong to inactive results. Calls of active or inactive are those of the source.

tested on: HL-60(TB) leukemia; assay: NCI-60 one-dose screen, 48 h (100 = growth as untreated, 0 = no growth, -100 = all killed); conditions: 10 µM unless noted

Structure (SMILES)	growth
N#Cc1c(-c2ccc(F)cc2)nc2c(C#N)c(Nc3ccccc3)nn2c1N	104%
Cc1c(F)cc(C(N)=O)cc1NCC(=O)Nc1ccc([N+](=O)[O-])cc1	132%
COc1cc(N=Cc2sc(Nc3nccs3)nc2O)cc(OC)c1OC	82.8%
CC1=C(C)C(=O)C(Nc2ccc(C)cc2)=C(Br)C1=O	68.6%
CC1=C(C)C(=O)C(Nc2cccc(C(F)(F)F)c2)=C(Cl)C1=O	38.5%
COc1ccc(Cn2cc3c(c2-c2ccccc2)CCCc2cnoc2-3)cc1	6.55% (active)
O=C(/C=C/C=C/c1csc(Br)n1)NO	58.4%
N#Cc1c(-c2ccc(Cl)cc2)nc(SCc2ccc([N+](=O)[O-])cc2)nc1N1CCNCC1	-53.3% (active)
Nc1ncc(-c2ccc3ncnc(Nc4cccc(Cl)c4F)c3c2)cn1	90.5%
CCN1C(=O)N(CC)C2SC(N/N=C/c3ccc(OC)cc3)=NC21 (centres undefined)	-16.6% (active)
CCn1c2ccc(/C=N/OCCCN(C)C)cc2c2cc(/C=N/OCCCN(C)C)ccc21	-36.9% (active)
COc1ccc(/C(=N\N=C(N)N)c2ccc(Cl)cc2)cc1OC	44.9%
CCCCCCCCCC[C@@H](C)[C@@H]1CC(=O)N[C@H]([C@@H](C)O)C(=O)N[C@@H](C)C(=O)N[C@H](C)C(=O)N[C@@H](CCC(N)=O)C(=O)N[C@H](Cc2ccc(O)cc2)C(=O)N[C@@H](C(C)CC)C(=O)O1 (some centres undefined)	65%
Cc1cccc2c3c(sc12)C(c1ccc(F)cc1)C(C#N)=C(/N=C/c1ccc(Cl)cc1)O3 (centres undefined)	2.41% (active)
